Source: PubChem BioAssay AID1903 (Southern Research Specialized Biocontainment Screening …, 2009)
Out of some 310,000 compounds screened, about 1,200 (0.39%) were called active. These entries were drawn from the full list. Measured potencies and affinities stand elsewhere. A number with no mark means an inactive call. No rule for the calls is given here.

molecular target: Large T antigen (Simian virus 40) (UniProt P03070); test: TAg ATPase/helicase activity blockers – biochemical (AID 1903); conditions: SV40 large T antigen ATPase/helicase inhibition assay; at 20 µM; hits give high values
Sequence (P03070 whole entry, looked up): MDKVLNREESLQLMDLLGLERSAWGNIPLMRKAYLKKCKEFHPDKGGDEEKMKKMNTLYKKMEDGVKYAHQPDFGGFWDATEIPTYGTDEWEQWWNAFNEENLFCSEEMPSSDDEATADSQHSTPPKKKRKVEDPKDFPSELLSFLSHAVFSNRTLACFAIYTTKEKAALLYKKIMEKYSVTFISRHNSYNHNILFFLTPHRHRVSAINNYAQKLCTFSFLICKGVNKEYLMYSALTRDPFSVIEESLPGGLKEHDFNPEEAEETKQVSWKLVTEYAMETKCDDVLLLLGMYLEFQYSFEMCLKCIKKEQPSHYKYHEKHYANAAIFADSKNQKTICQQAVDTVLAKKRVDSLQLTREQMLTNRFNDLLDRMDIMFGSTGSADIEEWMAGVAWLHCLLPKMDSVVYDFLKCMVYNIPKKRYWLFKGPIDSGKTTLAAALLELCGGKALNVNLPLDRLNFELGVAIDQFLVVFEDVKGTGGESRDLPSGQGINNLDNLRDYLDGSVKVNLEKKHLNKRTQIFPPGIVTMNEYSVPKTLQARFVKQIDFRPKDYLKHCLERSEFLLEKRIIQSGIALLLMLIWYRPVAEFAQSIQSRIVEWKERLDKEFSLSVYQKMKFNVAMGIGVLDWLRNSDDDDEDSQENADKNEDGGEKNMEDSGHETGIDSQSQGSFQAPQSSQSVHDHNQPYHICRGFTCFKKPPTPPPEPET

SMILES	inhibition [%]
O=C(CCN1CCN(c2ccc(Cl)cc2)CC1)Nc1nccs1	17.1
COC(=O)c1ccc(CN2CCC(n3nccc3NC(=O)C3CCCC3)CC2)cc1	20
O=C(COC(=O)C1(c2ccccc2)CC1)NNC(=O)c1ccccc1	11.2
COc1cc(C=O)ccc1OCCOCCOc1cc(C)ccc1Cl	10.5
O=C(c1ccc(-c2ccc([N+](=O)[O-])cc2)o1)N1CCCCC1	9.33
Cc1ccc(N2NC(=O)/C(=C/c3ccc(-c4ccc(Cl)c(C(=O)O)c4)o3)C2=O)cc1C	33.6
C#CCN1C(=O)S/C(=C\c2ccc(-c3ccc(Cl)c(C(=O)O)c3)o2)C1=O	11.9
Cc1ccc(N2NC(=O)/C(=C/c3ccc(-c4ccc(Cl)c(C(=O)O)c4)o3)C2=O)cc1	14.8
CCOC(=O)CN1C(=O)S/C(=C\c2ccc(-c3ccc(C(=O)O)c(Cl)c3)o2)C1=O	17
O=C(O)c1cc(-c2ccc(/C=C3/SC(=S)N(Cc4ccccc4)C3=O)o2)ccc1Cl	24.7
O=C(O)c1cc(-c2ccc(/C=C3\NC(=O)N(c4ccc(Cl)cc4)C3=O)o2)ccc1Cl	31.3
O=C(CCN1C(=O)C2CC=C(Cl)CC2C1=O)Nc1ccccc1O (stereo unspecified)	3.99
C/C(=N\Nc1ccc(C(=O)O)cc1)c1ccc(S(=O)(=O)NCc2ccco2)cc1	11
CCc1cccc(C)c1NC(=O)c1ccc2c(c1)CCN2S(C)(=O)=O	1.63
Nc1ccc2c(c1)Cc1cc([N+](=O)[O-])ccc1-2	7.98
Nc1ccc2c(c1)C(=O)c1ccccc1C2=O	7.9
CC(=O)N1CCN(C(=O)CSc2nc3c(cnn3-c3ccccc3)c(=O)[nH]2)CC1	2.65
Cc1cccc2cc(CN(CCCN3CCOCC3)Cc3nnnn3C(C)(C)C)c(=O)[nH]c12	10
O=C(Nc1ccccc1Cl)N1CCSc2ccccc21	5.32
CCCCCn1c(=O)c2ccccc2n2c(CCl)nnc12	15.8
COCCCn1c(=O)c2ccccc2c2ccccc2c1=O	-0.58
Cc1nnc2n(-c3ccccc3)c(=O)c3ccccc3n12	-1.7
CCCn1c(=O)c2ccccc2n2c(SCC(=O)c3ccccc3)nnc12	16.8

SMILES	inhibition [%]
CCCCn1c(=O)c2ccccc2c2ccccc2c1=O	3.41
COc1cccc(-n2c(SCC(N)=O)nc3ccccc3c2=O)c1	4.09
COCCCn1c(=O)c2ccccc2n(Cc2ccccc2)c1=O	7.67
CCCn1c(=O)c2ccccc2n2c(SCC(N)=O)nnc12	9.05
Cn1c(CNC(=O)C(Cc2ccccc2)NC(=O)c2cccc(F)c2)cc(=O)n(C)c1=O (stereo unspecified)	-0.65
O=C(NNC(=O)c1ccc[nH]1)c1cc(Cl)cc(Cl)c1	10.3
COc1ccccc1C(=O)NNC(=O)c1ccc(NS(=O)(=O)c2cccs2)cc1	16.7
O=S(=O)(c1ccccc1)N1CCN(Cc2ccc(Cl)cc2)CC1	10.3
O=C1CCCC/C1=C/Nc1cccc(C(F)(F)F)c1	18.4
CC1SCC(NC(=O)c2ccccc2Cl)CS1 (stereo unspecified)	8.46
CC(=O)OCCN1C(=O)c2cccc3cc([N+](=O)[O-])cc(c23)C1=O	14.1
Cc1ccc(-c2[nH]ncc2C(=O)c2ccc(Br)cc2)c(O)c1	7.57
CCCN1C(=O)C(NC(=O)c2ccncc2)(C(F)(F)F)C2=C1CC(C)(C)CC2=O (stereo unspecified)	-1.41
Cc1ccc(/C=C/c2onc(C)c2S(=O)(=O)N2CCC(C(=O)NC(C)(C)C)CC2)cc1	2.7
CC(C)C(=O)Nc1ccc(-c2csc(-c3ccccc3)n2)cc1	1.63
CC(C)C(=O)Nc1cccc(-c2csc(-c3ccccc3)n2)c1	-59.4
CCOC(=O)Cc1csc(NC(=O)/C=C/c2cccc(Br)c2)n1	-3.33
COc1cc(C(=O)Nn2c(C)nc3ccccc3c2=O)cc(OC)c1OC	7.45
Cc1ccc(/C=C2/C(=N)N3N=C(CC(=O)N4CCCC4)SC3=NC2=O)cc1	30.2
CC(C)c1ccc(/C=C2\C(=N)N3N=C(CC(=O)N4CCCCC4)SC3=NC2=O)cc1	36.9
C=CCOc1ccc(/C=C2/C(=N)N3N=C(CC(=O)N4CCCC4)SC3=NC2=O)cc1OC	11.3
CSc1ccc(/C=C2\C(=N)N3N=C(CC(=O)N4CCCCC4)SC3=NC2=O)cc1	26.3
CCc1ccc(/C=C2\C(=N)N3N=C(CC(=O)N4CCCCC4)SC3=NC2=O)cc1	10.1

SMILES	inhibition [%]
CSc1ccc(/C=C2/C(=N)N3N=C(CC(=O)N4CCCC4)SC3=NC2=O)cc1	12.1
COc1ccc(/C=C2/C(=N)N3N=C(CC(=O)N4CCCC4)SC3=NC2=O)cc1OC	14.2
Cc1ccc(/C=C2\C(=N)N3N=C(CC(=O)N4CCCCC4)SC3=NC2=O)cc1	26.9
COc1cc([N+](=O)[O-])ccc1NC(=O)CCCOc1cc(C)ccc1C	8.46
CCOC(=O)c1nn(-c2ccc(Cl)cc2)c2nc(Nc3ccccc3)cc(=O)n12	5.22
COc1ccc(C(=O)Nc2ccc(C)cc2C(=O)c2ccccc2)c(OC)c1	5.96
Cc1ccccc1CNC(=O)c1ccccc1N	14.8
CCn1cc(/C=C/C(=O)Nc2ccn(Cc3c(F)c(F)c(F)c(F)c3F)n2)cn1	-8.72
NC(=O)c1ccc(NC(=O)CSc2cn(CC(=O)N3CCOCC3)c3ccccc23)cc1	2.11
COc1ccc(Nc2ccc(Cl)nn2)cc1	17.6
C/C(=N\Nc1ncc(Br)cn1)c1cccc([N+](=O)[O-])c1	10.7
Cc1ccc(/C=C2/C(=N)N3N=C(CC(=O)N4CCCC4)SC3=NC2=O)o1	-4.18
N=C1/C(=C\c2ccc(Br)o2)C(=O)N=C2SC(CC(=O)N3CCOCC3)=NN12	36.3
Cc1cccc(C(=O)NNC(=O)CCn2nnc3ccccc32)c1	1.08
COCc1cc(C)nc(SCC(=O)Oc2ccc(Cl)cc2)c1C#N	16
COCc1cc(C)nc(SCC(=O)Oc2ccccc2)c1C#N	15.3
Cc1cc(C(F)(F)F)nn1Cc1n[nH]c(=S)n1-c1ccc(F)cc1	15.9
CS(=O)(=O)c1ccc(Cl)c(NC(=O)C2CCCN(C(=O)c3ccc(Cl)cc3)C2)c1 (stereo unspecified)	6.85
COc1ccc(C(=O)NC(C(=O)NCC(=O)Nc2c(C)cccc2C)C(C)C)cc1 (stereo unspecified)	3.58
Cc1nn(CC(=O)N2CCOCC2)c(=O)c2nn(-c3ccccc3)c(C)c12	1.18
COc1cc(O)c(C(CCN2CCN(c3ccccc3)CC2)c2ccc3c(c2)OCO3)c(OC)c1 (stereo unspecified)	7.18
CC(=O)Oc1ccc2c(C)cc(=O)oc2c1	17
CC(=O)Oc1cc2oc(=O)cc(C)c2cc1Cl	14.8

SMILES	inhibition [%]
CC(C)(C)c1ccc(/C=N/NC(=S)Nc2cccnc2)cc1	9.92
Fc1cccc(F)c1/C=N/NC(=S)Nc1cccnc1	24.5
Fc1ccc(/C=N/NC(=S)Nc2cccnc2)cc1	7.01
CN(C(=S)Nc1ccc(Oc2ccccc2)cc1)c1ccc(O)cc1	21.8
COc1ccc(O)c(/C=N/NC(=S)Nc2cccnc2)c1	25.1
CC(C)N(C(=S)Nc1cccnc1)c1ccccc1	12.6
NC(=O)c1ccc(NC(=O)CCCNC(=O)c2ccc(Cl)cc2)cc1	8.64
CCc1ccc(C2=NNC(=Nc3cccc(S(=O)(=O)N(C)C)c3)SC2)cc1	4.35
CCC(C)N(C(=O)c1csnn1)C(C(=O)NC1CCCC1)c1c(F)cccc1Cl (stereo unspecified)	7.33
CCN(CC)CCNC(=O)c1ccc(NC(=O)c2ccc(C(=O)c3ccccc3)cc2)cc1	37.6
O=C(NCCc1c[nH]c2ccccc12)C(=O)NCC1OCCCN1S(=O)(=O)c1ccccc1 (stereo unspecified)	16.5
Cc1ccc(S(=O)(=O)N2CCOC2CNC(=O)C(=O)NCCc2c[nH]c3ccccc23)cc1 (stereo unspecified)	-3.07
COc1ccc(O)c(C(=O)c2cnc3c(c2)c(=O)[nH]c(=O)n3C)c1	3.44
Fc1ccc(/C=N\Nc2cccc(F)c2)cc1	8.31
Cc1ccc(N(C(=O)Cc2c[nH]c3ccccc23)C(C(=O)NC2CCCCC2)c2ccco2)cc1 (stereo unspecified)	-1.52
CN(C)CCCOc1ccc2c(c1)Sc1ccccc1CC2=O	-4.85
O=C1c2c(O)cc(O)cc2O[C@H](c2ccc(O)c(O)c2)[C@@H]1O	5.87
O=C1c2c(O)cc(O)cc2O[C@H](c2ccc(O)c(O)c2)[C@H]1O	7.35
O=C(O[C@@H]1Cc2c(O)cc(O)cc2O[C@@H]1c1cc(O)c(O)c(O)c1)c1cc(O)c(O)c(O)c1	-0.22
Oc1cc(O)c2c(c1)O[C@H](c1ccc(O)c(O)c1)[C@H](O)C2	37.1
COc1cc(C(=S)N2CCOCC2)cc(OC)c1OS(=O)(=O)c1ccc(C)cc1	3.46
Cc1csc(Sc2ccc([N+](=O)[O-])cc2C(=O)OCC(=O)NC2CCCC(C)C2C)n1 (stereo unspecified)	16.8
